“And” between values parts separate entries of the source, which are not always exact repeats. Equal entries are not always repeated. About 83,000 compounds went through this panel and 20% of them were active in at least one assay; those are over-represented in the sample as a whole.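 Compound tested at a single concentration for 48 hours in 96-well plates; a percent growth value below 10 was scored as active.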 The source made the active and inactive calls.
tested on: MDA-MB-468 breast; assay: NCI-60 one-dose screen, 48 h (100 = growth as untreated, 0 = no growth, -100 = all killed); settings: 10 µM unless noted

| Structure (SMILES) | growth |
| --- | --- |
| CCOc1ccccc1/C=N/N1CCCCCC1 | 108% (inactive) |
| CCOc1ccc2c(c1)CC[C@@H]1[C@@H]2CC[C@]2(C)[C@@H](O)[C@@H](O)C[C@@H]12 | 87.5% (inactive) |
| CC(C)(C)c1ccc(C(=O)Nc2sc3c(c2C(N)=O)CC/C(=N\O)C3)cc1 | 2.17% (active) |
| CN(C)Cc1ccc(O)c(C(=O)O)c1 | 106% (inactive) |
| C#Cc1cccc(NC(=O)Nc2ccc(NC(=O)CCl)cc2)c1 | -53.7% [8.25 µM] (active) |
| N#Cc1c(-c2cccs2)cc(-c2cnccn2)nc1SCC(=O)c1ccc(F)cc1 | 101% (inactive) |
| COC(=O)/C=C1/SC(=Nc2ccc([N+](=O)[O-])cc2)N(CCc2c[nH]c3ccc(O)cc23)C1=O | 56.8% (inactive) |
| CCN(CC)CCNc1ccc(CO)c2oc3cc(Cl)ccc3c(=O)c12 | 68.1% (inactive) |
| CC(C)(C)[Si](C)(C)OC1[C@@H](CNC(N)=O)O[C@@H](n2cnc3c(NC(=O)Nc4ccccc4)ncnc32)[C@H]1O[Si](C)(C)C(C)(C)C (stereo partly specified) | 85.2% (inactive) |
| Cc1ccc(S(=O)(=O)NC(=O)n2cc(-c3ccncc3)c(-c3ccc(Cl)c(O)c3)n2)cc1 | 101% (inactive) |
| O=C(Nc1ccccc1)Nc1ncnc2c1ncn2-c1ccccc1 | 74.3% (inactive) |
| S=c1nc(-c2ccccc2)oc(=NC2CCCCC2)n1C1CCCCC1 | -42.1% (active) |
| N#Cc1nn(-c2ccccn2)c(N)c1C#N | 116% (inactive) |
| COc1cc2c(cc1O)CC[C@@H]1[C@@H]2CC[C@]2(C)[C@@H](NCCN(C)C)CC[C@@H]12 | -85.1% (active) |
| O=C1[C@@H]2Cc3c([nH]c4ccccc34)[C@H](c3ccc(Cl)cc3)N2C(=O)CN1C1CCN(Cc2ccccc2)CC1 | 23.1% (inactive) |
| CC(=O)Nc1nc(C(=O)N2N=C(C)/C(=C/c3ccc(Cl)cc3)C2=O)cs1 | 103% (inactive) |
| CCCCC(CCCC)(S(=O)(=O)CC)S(=O)(=O)CC | 98.2% (inactive) |
| COc1cc(OCc2cccc(Br)c2C)cc(OC)c1C=O | 20.8% (inactive) |

| Structure (SMILES) | growth |
| --- | --- |
| COc1ncc2cc1NS(=O)(=O)c1cccc(c1)C(=O)NCC1=CC=C(S1)c1ncnc3c1SC2=C3C | -34.5% (active) |
| Fc1cccc(CNc2c3ccccc3nc3ccccc23)c1 | 0.607% (active) |
| COc1ccc(C2=C(c3ccccc3)c3ccc(OC(C)=O)cc3OC2(C)C)cc1 | 86.2% (inactive) |
| CNc1cc2nc3cc(NC)c(C)cc3cc2cc1C | -11.5% (active) |
| CC1Cc2cc(F)ccc2-n2cccc21 (stereo unspecified) | 136% (inactive) |
| COc1ccc(-c2nnc(SCC(=O)c3ccccc3)o2)cc1 | 91.5% (inactive) |
| CCN1C(=O)N(CC)C2C1NN=c1s/c(=C\c3ccccc3Br)c(=O)n12 (stereo unspecified) | 27.5% (inactive) |
| CC1=CC(=O)C=CC1=Nc1ccc(N(C)C)cc1 | 48.8% (inactive) and -87.8% (active) |
| Cc1cn(-c2cc(NC(=O)c3cncc(C#Cc4cnc5ccc(O[C@H]6CCOC6)nn45)c3)cc(C(F)(F)F)c2)cn1 | 145% (inactive) |
| CCCS(=O)(=O)Nc1ccc(F)c(C(=O)c2c[nH]c3ncc(-c4ccc(Cl)cc4)cc23)c1F | 39.3% (inactive) |
| COc1ccc(S(=O)(=O)N2CC3(COC3)C2)cc1NC(=O)c1[nH]c(C)c2c1CCCCC2=O | 22.2% (inactive) |
| CO[C@H]1/C=C/O[C@@]2(C)Oc3c(C)c(O)c4c(O)c(c5c(nc6cc(C)ccn65)c4c3C2=O)NC(=O)/C(C)=C\C=C\[C@H](C)[C@H](O)[C@@H](C)C(O)[C@@H](C)[C@H](OC(C)=O)[C@@H]1C (stereo partly specified) | 105% (inactive) |
| Brc1ccc(-c2[nH]ncc2-c2c[nH]c3ccccc23)cc1 | 99.5% (inactive) |
| c1cc(CNCCNCc2ccncc2)ccn1 | 104% (inactive) |
| Oc1ccc(C(c2ccc(O)cc2)C(Cl)(Cl)Cl)cc1 | 90% (inactive) |
| CN1CCN(CC#CCn2c3c(c4ccccc42)C[C@]2(C)[C@H]4CC[C@@H]5[C@H]6[C@H]7OC(=O)[C@@]6(CCC7(C)C)CC[C@@]5(C)[C@]4(C)CC[C@H]2C3(C)C)CC1 | 93.9% (inactive) |
| COc1cc(/C=C/C(=O)c2c(-c3ccc(F)cc3)nc3sc(C)nn23)cc(OC)c1OC | 23.9% (inactive) |
| CCCCCCCCCCCCCCCCNC(=O)Nc1ccc(C)c(NC(=O)NCCCCCCCCCCCCCCCC)c1 | 101% (inactive) |

From PubChem BioAssay (NCI)
